In the library only some 1.8% were active in any assay of this set; here they are far more common.
ClpP mod: qHTS Assay for Activators of ClpP | ATP-dependent Clp protease proteolytic subunit (Bacillus subtilis (strain 168)), P80244 | purified B. subtilis ClpP, FRET peptide cleavage, 20 min | Potency, µM (highest dose often 57.5 µM), for the others: at the highest dose activity change, negative = active | 1.9% of 340,000 active; active = well fitted falling curve with a large enough effect; inconclusive = small, poorly fitted or top-dose-only effect; inactive = no such curve, though single readings can be large or run the other way; also: potency is read from the fitted curve at half-maximal effect; the source files actives as falling curves though it sought activators and does not explain the sign; nearly all actives have a fitted effect of over 65% in size
Target sequence (P80244 whole entry, looked up): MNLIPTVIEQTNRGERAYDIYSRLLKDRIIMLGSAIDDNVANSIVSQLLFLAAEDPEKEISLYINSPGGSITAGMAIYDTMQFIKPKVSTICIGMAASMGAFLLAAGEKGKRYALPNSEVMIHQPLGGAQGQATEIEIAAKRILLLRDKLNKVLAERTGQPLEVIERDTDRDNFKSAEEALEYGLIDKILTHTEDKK
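Purified B. subtilis ClpP, 10 microg/mL final in Tris/HCl pH8 with KCl, BSA, glycerol and Tween-20, cleaved an Abz/nitrotyrosine-quenched decapeptide. Fluorescence (ex 320, em 430) was read at 0 and 20 min at room temperature. Delta was normalized to 5.8 microM ADEP and DMSO/no-enzyme controls.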
Mito fusion yeast: blocks mitochondrial division or promotes mitochondrial fusion; S. cerevisiae fusion-defective mutant growth rescue, CellTiterGlo 48 h; Potency, µM (series often up to 46.1 µM), for inactives: at the top dose growth rescue (activation), hits mostly activators; 0.23% of 320,000 active; also: potency is read from the fitted curve at half-maximal effect; % of control where 0% means no effect; nearly all actives have a fitted effect of over 45% in size
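Temperature-sensitive fusion-defective S. cerevisiae (e.g. fzo1-1, mgm1-5) were grown with compound in YPEG medium (3% ethanol, 3% glycerol) for 48 hours at 37C. Growth rescue was measured as viability by CellTiterGlo luminescence after 10 minutes at ambient.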
GRP78 ERSR act: ER stress response induction in glioma. 0.02% of 420,000 active. U87-MG GRP78 promoter luciferase reporter, 16 h. AID 602332. Potency, µM, for the others: at the top dose activation, usual class: activators; also: potency is read from the fitted curve at half-maximal effect; series mostly up to about 76 µM; % of control where 0% means no effect; nearly all actives have a fitted effect of over 35% in size
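ERSR induction read as luciferase luminescence (Bright-Glo, 10 min at room temperature) in stably transfected human U87-MG glioma cells exposed to compounds for 16 h, using GRP78 as sensor.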
MBNL1-CUG inh: MBNL1-poly(CUG) RNA binding inhibition. TR-FRET MBNL1-His/biotin-(CUG)12 binding, 665/545 ratio. Potency, µM (top dose mostly 57.5 µM), for inactives: top-dose activity change, negative = inhibition, actives largely listed as inhibitors. AID 2675. 0.036% of 280,000 active; active = well fitted inhibition curve with a large enough effect in the signal ratio, with a control signal flat, not every such curve was filed as active; inconclusive = small, poorly fitted or top-dose-only effect, or effect the other way, or a change in a side signal; inactive = no such curve, though single readings can be large or run the other way; the % refers to the signal ratio; also: potency is read from the fitted curve at half-maximal effect; % is scaled to controls: 0 for no effect and ±100 for the full control effect
Target sequence (Q9NR56 whole entry, looked up): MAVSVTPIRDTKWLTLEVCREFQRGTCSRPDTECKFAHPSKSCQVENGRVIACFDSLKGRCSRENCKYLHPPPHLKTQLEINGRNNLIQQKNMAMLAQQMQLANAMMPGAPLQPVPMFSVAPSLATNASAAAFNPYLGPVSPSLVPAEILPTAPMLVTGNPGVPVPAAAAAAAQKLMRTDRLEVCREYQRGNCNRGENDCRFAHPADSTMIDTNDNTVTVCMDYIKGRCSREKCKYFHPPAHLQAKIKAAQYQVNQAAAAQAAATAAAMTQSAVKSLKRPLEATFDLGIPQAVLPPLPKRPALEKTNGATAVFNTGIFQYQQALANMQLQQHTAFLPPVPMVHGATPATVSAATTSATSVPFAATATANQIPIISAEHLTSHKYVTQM
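TR-FRET between His-tagged MBNL1 and biotin-(CUG)12 RNA, detected with Tb anti-His antibody (0.055 ng/ul) and streptavidin-XL665 (5 nM), 60 min at room temperature. Compounds titrated 92 nM to 58 uM; 665/545 nm ratio normalized to buffer and complex controls.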
TCR act: activators of T cell receptors; AID 504894; primary human leukocytes, anti-CD3, IL-2 HTRF, 48 h; Potency, µM (top dose mostly 9.22 µM), for inactives: top-dose activation of IL-2 secretion, hits mostly activators; 330,000 tested, under 10 active; also: % of control where 0% means no effect
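Primary human leukocytes receive a-CD3 beads and test compound and are incubated 48 hr. Secreted IL-2 is then assayed by HTRF, measuring 665nm acceptor emission after 320nm excitation of the europium donor.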
A-T KAP1 phos: potential ataxia-telangiectasia treatments restoring KAP-1 phosphorylation; AID 485349; Potency, µM (highest dose often 57.5 µM), for inactives: at the highest dose activation, actives largely listed as activators; 0.19% of 320,000 active; F2112 A-T fibroblasts, KAP-1 phosphorylation AlphaLISA; neocarzinostatin DNA damage 30 min before lysis; also: potency is read from the fitted curve at half-maximal effect; % of control where 0% means no effect; nearly all actives have a fitted effect of over 45% in size
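hTERT-immortalized A-T patient fibroblasts (F2112), 500 cells/well in OPTI-MEM, 1% FBS, got compounds for 60 min, then NCS for 30 min at 37C. Lysates were then assayed for phospho-KAP-1 by AlphaLISA (anti-pKAP1 donor, anti-KAP1 acceptor beads), 6 hr at 25C.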
Numbers without * were called inactive; ? = inconclusive; · = not tested or not shown; [ ] = another dose, or the depositor's remark. Unless noted, calls follow the shape of the dose curve; as a rule, active = well fitted curve in the direction sought with a large enough effect; inconclusive = small, poorly fitted or top-dose-only effect, or another doubt; inactive = no such curve, though single readings can be large; an effect the other way counts as inactive or inconclusive.

SMILES | ClpP mod | Mito fusion yeast | GRP78 ERSR act | MBNL1-CUG inh | TCR act | A-T KAP1 phos
Cc1ccccc1C1(CC(=O)N2CCCC(C)C2)CC(=O)N(Cc2cccnc2)C1=O (stereo unspecified) | · | · | 0% | · | · | ·
COc1ccc(OCC(O)CNCc2ccco2)cc1 (stereo unspecified) | 1% | -3% | -1% | -11% | 7% | 19%
COc1cccc(CN2CCC3(CC2)c2ccccc2[C@@H](NC(=O)c2ccccc2)[C@@H]3O)c1O | · | · | -4% | · | · | ·
COc1cc(C2C(C(=O)c3ccc(C)o3)=C(O)C(=O)N2CCCn2ccnc2)cc(OC)c1OC (stereo unspecified) | 25µM* | -2% | -2% | 11% | 2% | -1%
Cc1ccc(-c2csc3ncnc(-n4cnc5ccccc54)c23)cc1 | 28µM* | 30% | -3% | -13% | 3%[46.1 µM] | 1%
O=C(/C=C/c1ccc2c(c1)OCO2)NCCCN1CCOCC1 | 16µM* | -5% | -2% | 18% | -17% | -13%
CC(C)Oc1ccc(C(=O)NCC2Cc3cc(F)cc(-c4cnccn4)c3O2)cc1 (stereo unspecified) | · | · | 2% | · | · | ·
CCc1nc(NCCC(C)C)c(C#N)c2c1CCCC2 | 16µM* | 2% | -1% | -9% | 1% | ·
CCc1ccc(NC(=O)CNCc2ccc(OC)c(OC)c2)cc1 | · | -15% | -4% | 6% | 1% | 0.71µM*
CCn1nc(C)c(/C=N/NC(=O)c2ccoc2C)c1C | 16µM* | -2% | -10% | 12% | 5% | -7%
CN(c1cccc(NC(=O)CN2C(=O)c3ccccc3S2(=O)=O)c1)S(C)(=O)=O | 28µM* | 0% | -8% | -2% | -1% | 0%
O=C(NC1CCCCCC1)c1ccc2nc3cc(Cl)ccc3c(=O)n2c1 | 25µM* | 0% | -1% | -1% | · | 2%
Cc1cc(=O)oc2cc(OCC(=O)NCc3ccco3)ccc12 | 28µM* | 0% | -1% | -10% | ? | -4%
COc1ccc2oc(C(=O)NC(C)c3ccccn3)c(C)c2c1 (stereo unspecified) | 25µM* | · | -3% | · | -3%[46.1 µM] | 15%
COc1ccc(-c2nc3ccc(NC(C)=O)cc3c(=O)n2Cc2cccc(Cl)c2)cc1COc1ccc(NC(C)=O)cc1 | -24% | · | · | · | · | ·
O=C(C[n+]1ccc(-c2nnc3n2CCC3)cc1)c1ccc(Cl)cc1 | 32µM* | -5% | 0% | ? | 0%[46.1 µM] | 1%
O=C(Nc1nccs1)c1ccccc1N=Cc1ccccc1 | 28µM* | -3% | 2% | -7% | -1% | 16%
COc1ccccc1C(=O)Nc1ccc(S(=O)(=O)Nc2cc(C)on2)cc1 | 25µM* | -5% | -6% | -2% | -5% | -1%
O=C1OC2C(O)C(O)OC2C1O (stereo unspecified) | · | · | -5% | · | · | ·
COc1ccc(CC(=O)NCc2cccc(CNC(=O)Cc3ccc(OC)c(OC)c3)c2)cc1OC | 0% | 1% | -1% | 2% | 4% | -8%
O=[N+]([O-])c1ccc(O/N=[N+](\[O-])N2CCN(c3ccccc3)CC2)c([N+](=O)[O-])c1 | · | · | -10% | · | · | ·
O=C(NCc1cccc(Br)c1)c1cccn1-c1nnc(N2CCCCC2)s1 | -29% | · | -3% | · | · | ·
Cc1c(C(=O)N2CCN(C)CC2)sc2ncnc(NCC3(c4ccccc4)CCOCC3)c12 | · | · | -3% | · | · | ·
COc1cccc(N2CCN(c3ncnc4c3c(-c3ccccc3)cn4-c3ccc(F)cc3)CC2)c1 | -2% | · | -1% | · | · | ·
COc1ccccc1C1CN(Cc2ccc(Sc3nncn3C)o2)Cc2ccccc2O1 (stereo unspecified) | · | · | -1% | · | · | ·
SMILES | ClpP mod | Mito fusion yeast | GRP78 ERSR act | MBNL1-CUG inh | TCR act | A-T KAP1 phos
COc1cccc(/C=N/n2c(N)c(S(=O)(=O)c3cccs3)c3nc4ccccc4nc32)c1 | 2.8µM* | 2% | -2% | -10% | 21% | 0%
COc1c(C(=O)Nc2ccc(Br)cn2)ccc2ccccc12 | -17% | -5% | 14% | 17% | 2% | 2%
CC(C)n1cc(-c2ccc(Cl)cc2)cc(C#N)c1=O | 32µM* | 1% | 5% | 7% | 11% | ·
CC(=O)N1CCc2cc(S(=O)(=O)CCC(=O)O)ccc21 | 32µM* | -3% | -1% | 5% | -3% | 3%
CCOC(=O)c1sc2nc(CC(=O)OC)nc(NCc3ccco3)c2c1C | 28µM* | 11% | -1% | 17% | -1% | 9%
COCc1c(C(=O)NC2CCCC2)cnn1-c1nccc(-c2cccs2)n1 | · | · | 1% | · | · | ·
COc1ccc2oc(C(=O)OCC(=O)N3CCCCC3C)c(C)c2c1 (stereo unspecified) | 8.9µM* | · | 11% | · | 7% | 8%
O=C(NCc1nnc2n1CCN(Cc1cccc(Cl)c1)CC2)c1cccc(F)c1 | · | · | -5% | · | · | ·
COc1ccccc1N1CC(O)=C(c2nc3ccccc3c(=O)[nH]2)C1=N | 32µM* | 5% | -2% | 1% | -3% | -9%
CC1(COc2ccc(CC3SC(=O)NC3=O)cc2)CCCCC1 (stereo unspecified) | · | · | 6% | · | · | ·
COc1ccc2cc(C(=O)N3CCN(Cc4ccc5c(c4)OCO5)CC3)[nH]c2c1 | -6% | -2% | -1% | -3% | 1% | 20%
COCC(=O)Nc1cc(C(=O)N2CCCCC2c2nccn2C)cc2nc(-c3ccccc3)n(C)c12 (stereo unspecified) | · | · | -1% | · | · | ·
Cc1cnc(C)c(-c2cccc3c2OC(CNC(=O)C2(c4ccc(Cl)cc4)CC2)C3)n1 (stereo unspecified) | · | · | -1% | · | · | ·
COc1cccc(C(=O)N(Cc2ccccc2)Cc2cc3cc4c(cc3[nH]c2=O)OCCO4)c1 | 28µM* | 2% | -5% | 13% | -7% | 3%
C/C(=N\NC(=O)c1nnn(-c2nonc2N)c1C(C)C)c1cc(C)sc1C | · | 32µM* | -4% | 7% | 2% | 3%
COc1cc(Br)c(C[N+]2(CCOCCC3CCC4CC3C4(C)C)CCOCC2)cc1OC (stereo unspecified) | · | · | -6% | · | · | ·
COc1cc(OC)c(OC)cc1CN1CCOc2ccc(CN3CCN(C(C)=O)CC3)cc2C1 | · | · | -5% | · | · | ·
CNC(=S)N(Cc1ccco1)Cc1cc2cc(OC)c(OC)cc2[nH]c1=O | · | -2% | 5% | 0% | -5% | -8%
CC(C)CC(NC(=O)C1CCCCC1)C(=O)N1CCN(c2ccccn2)CC1 (stereo unspecified) | 28µM* | 1% | -1% | -3% | 0% | ·
O=S1(=O)CC(O)C(N2CCCCC2)C1 (stereo unspecified) | 11µM* | -2% | -7% | 1% | 4%[46.1 µM] | 0%
O=C(CSc1nc2ccccc2o1)N1c2ccccc2Sc2ccccc21 | 4% | 13µM* | -2% | 0% | -2%[46.1 µM] | 2%
C=CCn1cc(-c2ccccc2)cc(C#N)c1=O | ? | -2% | -4% | ? | -3% | ·
O=C(Cc1c[nH]c2ccccc12)N1CCC(n2c(C3CCCO3)nc3cc(C(F)(F)F)ccc32)CC1 (stereo unspecified) | · | · | -3% | · | · | ·

Screening results: PubChem BioAssay, National Center for Advancing Translational Sciences (NCATS)
